Here are results for 8 compounds from PubChem BioAssay (Tox21).

Structures are written as SMILES. Values joined by “and” are separate entries in the source; they are usually repeats but may differ in a detail not shown here. Equal values may be shown once. Inconclusive results are not listed. Some structures have more than one record in an assay (separate samples or runs), and their calls can disagree. Active and inactive are the calls of the source. Unless noted, the call rests on the fitted dose curve; in most records, active means well fitted curve in the direction sought with a large enough effect in the repeat runs; inconclusive means weak or mixed curves; inactive means no such curve, though single readings can be large; an effect the other way counts as inactive or inconclusive.

The nature of assay [1]: qHTS assay to identify small molecule antagonists of the thyroid receptor (TR) signaling pathway - cell viability counter screen (AID 743064). Further: nearly all actives have a fitted effect of over 50% in size. Further: potency means the concentration at half of the fitted maximal effect. In short, it runs like this:
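CellTiter-Fluor readout, 30 min at 37 °C/5% CO2, following 23.5 h incubation of GH3.TRE-Luc cells with test compound and 1 nM T3 (final).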
For orientation: qHTS replaces the single test concentration by a dilution series.

The nature of assay [2]: qHTS assay to identify small molecule antagonists of the thyroid receptor (TR) signaling pathway (AID 743065). Further: nearly all actives have a fitted effect of over 55% in size. Further: potency means the concentration at half of the fitted maximal effect. The procedure, abridged:
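GH3.TRE-Luc rat pituitary cells (two TREs driving luciferase) were dosed with compound, then stimulated with 1 nM T3 (final) for 23.5 h at 37 C. ONE-Glo luminescence was the read-out, with CellTiter-Fluor fluorescence as the cytotoxicity counter-screen.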

Assay [3] relates to thyroid hormone receptor (rat, GH3 cells). The experiment in a line: qHTS assay to identify small molecule agonists of the thyroid receptor (TR) signaling pathway (AID 743066; calls by dose curve).
Assay [4] addresses Estrogen receptor (Homo sapiens) (UniProt P03372). The experiment in a line: qHTS assay to identify small molecule antagonists of the estrogen receptor alpha (ER-alpha) signaling pathway (AID 743069; active means well fitted curve in the direction sought with a large enough effect in the signal ratio in the repeat runs, not every such curve was filed as active; the % refers to the signal ratio). In short, it runs like this:
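HEK293 ER-alpha-UAS-bla GripTite cells, held overnight in 2% charcoal-stripped FBS, 5,000 cells/well, preincubated 4 h, then compound plus 17beta-estradiol for 18 h at 37C. Beta-lactamase read by LiveBLAzer B/G FRET substrate, 2 h at room temperature.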

Assay [5] can be described thus: qHTS assay to identify small molecule antagonists of the estrogen receptor alpha (ER-alpha) signaling pathway - cell viability counter screen (AID 743074; calls by dose curve;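 further: HEK293 cells carrying ER-alpha-UAS-bla reporter stimulated with 17beta-estradiol; nearly all actives have a fitted effect of over 45% in size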; further: potency means the concentration at half of the fitted maximal effect).
Assay [6] concerns the target Estrogen receptor (Homo sapiens) (UniProt P03372). Nature of the assay: qHTS assay to identify small molecule agonists of the estrogen receptor alpha (ER-alpha) signaling pathway (AID 743075; calls by dose curve).
For assay [7] the target is unchanged. The experiment in a line: qHTS assay to identify small molecule agonists of the estrogen receptor alpha (ER-alpha) signaling pathway using the BG1 cell line (AID 743079). Further: nearly all actives have a fitted effect of over 20% in size. Further: potency means the concentration at half of the fitted maximal effect.
Assay [8] in a line: qHTS assay to identify small molecule antagonists of the estrogen receptor alpha (ER-alpha) signaling pathway using the BG1 cell line (AID 743080; calls by dose curve;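 further: BG1 cells stimulated with 17beta-estradiol alongside compound; series mostly up to about 70 µM; nearly all actives have a fitted effect of over 25% in size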). The procedure, abridged:
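Quantitative HTS on the Tox21 10K library: BG1 cells with endogenous ER-alpha and ERE-luciferase reporter, 17beta-estradiol stimulation, 21.5 h compound exposure, luminescence endpoint with parallel fluorescence cytotoxicity counter-read.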

Assay [9] is described as follows: qHTS assay to identify small molecule antagonists of the estrogen receptor alpha (ER-alpha) signaling pathway using the BG1 cell line - cell viability counter screen (AID 743081).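 Further: compound given together with 17beta-estradiol as the ER stimulus; series mostly up to about 70 µM; nearly all actives have a fitted effect of over 45% in size.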
The target in a further assay is Aromatase (Homo sapiens) (UniProt P11511). The experiment in a line: qHTS assay to identify aromatase inhibitors (AID 743083). Further: nearly all actives have a fitted effect of over 55% in size. Further: potency means the concentration at half of the fitted maximal effect.
Chain of Aromatase (Homo sapiens) (P11511 whole entry, looked up): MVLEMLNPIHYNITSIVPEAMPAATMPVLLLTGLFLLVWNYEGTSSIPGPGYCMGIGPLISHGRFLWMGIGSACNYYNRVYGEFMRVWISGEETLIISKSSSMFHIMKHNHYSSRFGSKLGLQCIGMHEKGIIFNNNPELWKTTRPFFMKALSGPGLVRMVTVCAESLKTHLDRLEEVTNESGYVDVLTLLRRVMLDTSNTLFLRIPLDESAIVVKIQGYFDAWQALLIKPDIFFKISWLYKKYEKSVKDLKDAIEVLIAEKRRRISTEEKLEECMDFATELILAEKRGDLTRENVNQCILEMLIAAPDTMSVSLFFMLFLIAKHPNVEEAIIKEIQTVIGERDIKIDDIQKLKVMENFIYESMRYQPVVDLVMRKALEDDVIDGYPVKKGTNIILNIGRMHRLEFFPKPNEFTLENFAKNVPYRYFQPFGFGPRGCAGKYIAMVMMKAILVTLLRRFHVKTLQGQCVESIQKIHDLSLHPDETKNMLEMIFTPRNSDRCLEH
The nature of assay [10]: qHTS assay to identify aromatase inhibitors - cell viability counter screen (AID 743084).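 Further: cells stimulated with testosterone during compound exposure; nearly all actives have a fitted effect of over 55% in size.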 Further: potency means the concentration at half of the fitted maximal effect.
A short description of assay [11]: qHTS assay to identify small molecule that activate the aryl hydrocarbon receptor (AhR) signaling pathway - cell viability counter screen (AID 743086).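 Further: HepG2 liver cells carrying the AhR DRE luciferase reporter; series mostly up to about 70 µM; nearly all actives have a fitted effect of over 45% in size.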 In short, it runs like this: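 HepG2-AhR-luc (HG2L7.5c1) cells, 4000/well, treated 24 h at 37 C with compound; viability measured as CellTiter-Fluor fluorescence after 30 min in the same wells as the luciferase read.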

Assay [12] has as its target Peroxisome proliferator-activated receptor gamma (Homo sapiens) (UniProt P37231). Nature of the assay: qHTS assay to identify small molecule agonists of the peroxisome proliferator-activated receptor gamma (PPARg) signaling pathway (AID 743094; active means well fitted activation curve with a large enough effect in the signal ratio in the repeat runs, not every such curve was filed as active; the % refers to the signal ratio). The procedure, abridged: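 Compounds dissolved in DMSO were added to PPARg UAS-bla HEK293H cells for 17 h at 37C, and reporter expression was quantified by fluorescence intensity after 1 h with LiveBLAzer B/G FRET substrate.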

A short description of assay [13]: qHTS assay for small molecule activators of the heat shock response signaling pathway - cell viability counter screen (AID 743209). Further: nearly all actives have a fitted effect of over 50% in size. Further: potency means the concentration at half of the fitted maximal effect. In short, it runs like this:
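Readout: CellTiter-Glo luminescence, 30 min at room temperature. System: HSE-bla HeLa cells, 1500/well, plated overnight. Treatment: compounds in DMSO, 5 h at 37 C.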

Assay [14] in a line: qHTS assay for small molecule activators of the heat shock response signaling pathway (AID 743210; active means well fitted activation curve with a large enough effect in the signal ratio in the repeat runs, with a control signal flat, not every such curve was filed as active; the % refers to the signal ratio; further: series mostly up to about 63 µM). In short, it runs like this: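 HSE-bla HeLa cells (beta-lactamase reporter under heat shock response elements), plated overnight, then exposed to compounds 5 h at 37 C; LiveBLAzer B/G FRET substrate added, 2.5 h at room temperature, fluorescence intensity read.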
Assay [15] addresses Aryl hydrocarbon receptor (Homo sapiens) (UniProt P35869). Nature of the assay: qHTS assay to identify small molecule that activate the aryl hydrocarbon receptor (AhR) signaling pathway (AID 743085).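 Further: HG2L7.5c1 human HepG2 liver cells with stably integrated DRE-driven firefly reporter; series mostly up to about 70 µM; nearly all actives have a fitted effect of over 15% in size.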 The procedure, abridged:
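Stably transfected human liver carcinoma cells (HG2L7.5c1; 20 DRE-firefly luciferase) were incubated 5 h, dosed, and kept 24 h at 37C. Agonism was scored from increased luciferase luminescence.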

For assay [16], the target named is Peroxisome proliferator-activated receptor gamma (Homo sapiens) (UniProt P37231). Nature of the assay: qHTS assay to identify small molecule antagonists of the peroxisome proliferator-activated receptor gamma (PPARg) signaling pathway (AID 743191; calls by dose curve; further: series mostly up to about 63 µM; nearly all actives have a fitted effect of over 30% in size). The procedure, abridged: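 GeneBLAzer PPARg UAS-bla HEK293H cells, 5 h post-plating, exposed to compounds 17 h at 37C. LiveBLAzer B/G FRET substrate added for 1 h at room temperature; beta-lactamase reporter read by fluorescence intensity.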
Chain of Peroxisome proliferator-activated receptor gamma (Homo sapiens) (P37231 whole entry, looked up): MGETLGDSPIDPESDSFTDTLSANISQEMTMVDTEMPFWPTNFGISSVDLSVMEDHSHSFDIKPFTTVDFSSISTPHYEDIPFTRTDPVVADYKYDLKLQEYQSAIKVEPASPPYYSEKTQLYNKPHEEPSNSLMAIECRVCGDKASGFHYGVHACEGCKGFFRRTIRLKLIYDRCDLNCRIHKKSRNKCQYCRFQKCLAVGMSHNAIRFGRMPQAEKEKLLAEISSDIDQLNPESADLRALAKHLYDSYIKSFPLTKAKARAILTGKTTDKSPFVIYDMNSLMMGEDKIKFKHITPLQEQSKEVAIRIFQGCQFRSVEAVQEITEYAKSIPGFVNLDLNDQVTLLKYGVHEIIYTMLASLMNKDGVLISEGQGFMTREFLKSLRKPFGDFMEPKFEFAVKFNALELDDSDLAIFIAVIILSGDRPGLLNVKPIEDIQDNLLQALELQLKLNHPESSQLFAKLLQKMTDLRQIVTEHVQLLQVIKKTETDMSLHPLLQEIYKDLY

Assay [17] can be described thus: qHTS assay to identify small molecule antagonists of the peroxisome proliferator-activated receptor gamma (PPARg) signaling pathway - cell viability counter screen (AID 743194). Further: nearly all actives have a fitted effect of over 55% in size. Further: potency means the concentration at half of the fitted maximal effect. In short, it runs like this: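 Cytotoxicity counter screen in PPARg-bla HEK293H cells, same wells as reporter assay. Compounds plus 50 nM rosiglitazone (final) for 17 h at 37 C, then viability read by CellTiter-Glo luminescence.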

Assay [18] is described as follows: qHTS assay for small molecule agonists of the antioxidant response element (ARE) signaling pathway - cell viability counter screen (AID 743203; calls by dose curve; further: nearly all actives have a fitted effect of over 55% in size; further: potency means the concentration at half of the fitted maximal effect). The procedure, abridged: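 Following 16 hrs of compound treatment at 37C, HepG2 cells with an ARE-controlled beta-lactamase gene were lysed with CellTiter-Glo. Luminescence was read after 30 min at room temperature.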

Assay [19] can be described thus: qHTS assay for small molecule agonists of the antioxidant response element (ARE) signaling pathway (AID 743202; active means well fitted activation curve with a large enough effect in the signal ratio in the repeat runs, not every such curve was filed as active; the % refers to the signal ratio). The procedure, abridged:
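ARE-bla HepG2 cells (beta-lactamase reporter under the antioxidant response element), plated 5 hours, then exposed to compounds 16 hours at 37 C. LiveBLAzer B/G FRET substrate added for 2 hours at room temperature; fluorescence intensity read.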

Chain of Estrogen receptor (Homo sapiens) (P03372 whole entry, looked up): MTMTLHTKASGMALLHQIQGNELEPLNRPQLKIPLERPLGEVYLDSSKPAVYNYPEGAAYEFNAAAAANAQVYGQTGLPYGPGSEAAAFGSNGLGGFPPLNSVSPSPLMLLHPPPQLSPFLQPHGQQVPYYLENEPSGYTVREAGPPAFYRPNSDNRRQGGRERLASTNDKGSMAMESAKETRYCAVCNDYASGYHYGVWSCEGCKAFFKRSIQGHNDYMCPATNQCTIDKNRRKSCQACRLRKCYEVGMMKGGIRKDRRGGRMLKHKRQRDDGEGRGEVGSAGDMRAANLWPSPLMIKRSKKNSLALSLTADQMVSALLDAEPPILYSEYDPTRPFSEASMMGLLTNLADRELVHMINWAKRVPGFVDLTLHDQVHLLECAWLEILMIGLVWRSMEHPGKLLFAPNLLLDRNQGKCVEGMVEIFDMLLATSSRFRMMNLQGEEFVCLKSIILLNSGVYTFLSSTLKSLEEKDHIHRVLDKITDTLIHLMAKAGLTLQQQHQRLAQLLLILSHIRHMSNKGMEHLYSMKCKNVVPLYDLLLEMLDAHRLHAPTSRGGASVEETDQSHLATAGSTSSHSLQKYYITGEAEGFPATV
Chain of Aryl hydrocarbon receptor (Homo sapiens) (P35869 whole entry, looked up): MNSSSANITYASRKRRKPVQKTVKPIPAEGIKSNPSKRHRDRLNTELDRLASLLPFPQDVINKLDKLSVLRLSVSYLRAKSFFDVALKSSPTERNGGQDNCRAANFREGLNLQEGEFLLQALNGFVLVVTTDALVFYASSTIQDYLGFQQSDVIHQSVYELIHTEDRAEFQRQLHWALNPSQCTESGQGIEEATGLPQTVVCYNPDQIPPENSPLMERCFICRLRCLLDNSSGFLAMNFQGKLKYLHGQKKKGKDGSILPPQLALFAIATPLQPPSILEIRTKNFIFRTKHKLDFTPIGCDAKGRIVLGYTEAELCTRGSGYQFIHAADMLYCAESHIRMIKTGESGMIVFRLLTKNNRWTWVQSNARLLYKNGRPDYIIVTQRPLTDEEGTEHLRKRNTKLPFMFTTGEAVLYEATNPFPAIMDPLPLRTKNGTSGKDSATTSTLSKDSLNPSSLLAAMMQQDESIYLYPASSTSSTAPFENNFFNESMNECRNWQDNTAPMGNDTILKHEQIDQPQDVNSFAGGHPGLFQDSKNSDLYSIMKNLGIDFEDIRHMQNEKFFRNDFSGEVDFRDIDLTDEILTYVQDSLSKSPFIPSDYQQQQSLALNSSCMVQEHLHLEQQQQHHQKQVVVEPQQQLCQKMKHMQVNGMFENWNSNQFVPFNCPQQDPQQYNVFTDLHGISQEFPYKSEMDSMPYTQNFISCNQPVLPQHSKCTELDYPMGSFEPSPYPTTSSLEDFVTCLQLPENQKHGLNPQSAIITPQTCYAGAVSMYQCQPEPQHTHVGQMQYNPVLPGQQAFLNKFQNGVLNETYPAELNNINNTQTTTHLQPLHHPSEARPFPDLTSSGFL

With `CCCC1CCC(=O)CC1`, the Potency entry in assay [1], in assay [2], in assay [4], in [5], in [6] and in assay [7] was “inactive” each time. Further, the Potency entry (in [8]; in assay [9]; with Aromatase (Homo sapiens); in assay [10]; in assay [11]; in [12]) was “inactive” each time. The Potency result in [13] and in assay [14] was “inactive” throughout. The compound was called inactive in [3].

As for `O=C1CCc2cc(OCCCCc3nnnn3C3CCCCC3)ccc2N1`, the Potency entry in assay [1], in [2], in assay [4], in assay [5], in [6] and in [7] was “inactive” in each case. The Potency result (in [9]; in the assay with Aromatase (Homo sapiens); in assay [10]; in assay [15]; in assay [11]; in assay [16]) was “inactive” in each case. Moreover, the Potency entry in [17], in [13] and in assay [14] was “inactive” each time. In assay [3], the call was inactive.

As to `c1ccc(SSc2ccccc2)cc1`, the Potency entry in assay [1], in assay [2], in assay [4], in assay [5], in [6] and in assay [7] was “inactive” each time. The Potency entry (in assay [8]; in assay [9]; with Aromatase (Homo sapiens); in assay [10]; in [15]; in assay [11]) was “inactive” in each case. For the same compound, the Potency entry in [12], in assay [16], in assay [17], in assay [18] and in assay [13] was “inactive” in each case. In addition, the compound was classed as inactive in [3].

`Nc1ccc(C(=O)O)c(O)c1`: the Potency entry (in [1]; in assay [2]; in assay [5]; in assay [9]; with Aromatase (Homo sapiens); in assay [10]) was “inactive” throughout. The Potency entry in assay [11], in [12], in assay [17], in assay [18] and in assay [13] was “inactive” in each case. Further, the call in assay [3] was inactive.

As for `S=c1nccc[nH]1`, the Potency result in assay [1], in assay [2], in assay [4], in assay [5], in [8] and in [9] was “inactive” each time. For the same compound, the Potency entry (with Aromatase (Homo sapiens); in assay [10]; in [15]; in assay [12]; in assay [17]; in [18]) was “inactive” in each case. In assay [13], the Potency result was “inactive”. Also, in [3], the compound was classed as inactive. Also, in assay [7], the Potency is 30.7 µM (active).

Consider `CCCCCCCC`, for which the Potency entry in assay [1], in assay [2], in assay [4], in [5], in assay [8] and in assay [9] was “inactive” in each case. Also, the Potency result (with Aromatase (Homo sapiens); in assay [10]; in assay [11]; in [16]; in assay [17]; in assay [19]) was “inactive” throughout. Also, the Potency result in [18], in assay [13] and in assay [14] was “inactive” in each case. The compound was classed as inactive in assay [3].

For `CCc1ccc(Br)cc1`, the Potency result in [1], in assay [2], in assay [4], in assay [5], in assay [6] and in assay [8] was “inactive” in each case. In addition, the Potency result (in assay [9]; with Aromatase (Homo sapiens); in assay [10]; in [11]; in assay [12]; in assay [17]) was “inactive” in each case. Further, the Potency entry in assay [19], in [18] and in assay [13] was “inactive” throughout. Further, the outcome in assay [3] was inactive.

Turning to `CCCCCCCCCCCCCC[N+](C)(C)C`, the Potency was 4.22 µM (active) and 11.8 µM (active) and 8.63 µM (active) in assay [1]; 2.98 µM (active) and 5.91 µM (active) and 5.44 µM (active) in assay [2]; 23.9 µM (active) and 37.6 µM (active) in assay [5]; 10.6 µM (active) and 23.5 µM (active) and 15.3 µM (active) in the assay with Aromatase (Homo sapiens); “inactive and 59.1 µM (active)” in assay [10]; 18.8 µM (active) and 24.5 µM (active) and 29.8 µM (active) in [17]. Moreover, the Potency in assay [18] is 23.5 µM (active) and 17.2 µM (active) and 26.6 µM (active); in assay [13] it was 21.1 µM (active) and 15.5 µM (active) and 23.7 µM (active). Besides, the compound was classed as inactive in assay [3]. In addition, the Potency entry in [6], in assay [9] and in assay [15] was “inactive” each time.
